Screening data deposited in PubChem by National Center for Advancing Translational Sciences (NCATS).
D2 PAM-1 – positive allosteric modulators of human D2 dopamine receptor. P14416. HEK293 T-REx D2, calcium flux, EC20 dopamine potentiation. potentiation, % at 10 µM. 340,000 compounds, 0.34% hits. AID 485347;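 active = potentiation over 3 SD above the plate norm, cut at about 30% in these data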
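Tetracycline-induced HEK293 T-REx cells force-coupled to calcium signalling expressed D2; compounds were pin-added after a 10 s baseline, read kinetically 180 s, then an EC20 dopamine challenge followed with a further 180 s calcium read.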
D2 ag-1 – activates the human D2 dopamine receptor. activation, % at 2 µM. HEK293 T-REx D2 cells, calcium flux agonist mode. AID 485358. 340,000 compounds, 0.53% hits;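 active = activation over 3 SD above normal in the single-dose calcium agonist read, cut at about 30% in these data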
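Calcium-flux readout, 1 cycle/sec over 180 s following compound pin transfer, in inducible HEK293 Trex D2 cells (force-coupled); dopamine controls included. Positive calcium responses during this window marked compounds as potential agonists.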
D2 antagonist – antagonizes the human D2 dopamine receptor. P14416. HEK293 TREx D2 cells, calcium flux, dopamine EC80. inhibition, % at 10 µM. 340,000 compounds, 2% hits; in the data active = inhibition above about 30%; inactive = below that, where a call was filed
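Cells plated overnight at 30 C with tetracycline; no-wash calcium dye, 30–90 min RT; 10 s baseline; compound pinned; 180 s read; EC80 dopamine added; another 180 s read.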
D2 ag-2 – activates the human D2 dopamine receptor; P14416; DiscoveRx PathHunter D2 beta-arrestin, luminescence, 90 min; 100% = 57 uM dopamine signal; activation, % (no concentration beside the values); 360,000 compounds, 0.084% hits; in the data active = activation above about 40%; inconclusive = between about 15% and that limit
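DiscoveRx PathHunter D2 beta-arrestin cells (2,100/well) attached overnight, then compound-stimulated 90 min at 37 C in HBSS/10 mM HEPES/0.1% Tween-20 buffer; beta-galactosidase complementation read by luminescence after 1 h at ambient temperature. Dopamine 57 uM final (EC100) as control.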
D2 PAM-2 – human D2 receptor positive allosteric modulation. AID 624464. DiscoveRx D2 beta-arrestin cells, luminescence, 90 min; 100% = 57 uM dopamine signal. P14416. 360,000 compounds, 0.23% hits. potentiation, % (test concentration not listed); in the data active = potentiation above about 50%; inconclusive = mostly about 30% to 49%
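D2 cells co-treated with compound plus 50 nM dopamine (EC20) for 90 min at 37 deg C to detect potentiation. Beta-arrestin recruitment was read as enzyme-fragment luminescence after 1 h at ambient temperature. Full response was set by 57 uM dopamine.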
D3 ag – activates human D3 dopamine receptor beta-arrestin recruitment; shares compounds with D2 ag-1; DiscoveRx D3 beta-arrestin cells, luminescence, 90 min; Potency, µM (series often up to 76.9 µM), most hits filed as activators; 2,300 compounds, 4% hits; AID 720506; also: nearly all actives have a fitted effect of over 70% in size
Target sequence (P35462 whole entry, looked up): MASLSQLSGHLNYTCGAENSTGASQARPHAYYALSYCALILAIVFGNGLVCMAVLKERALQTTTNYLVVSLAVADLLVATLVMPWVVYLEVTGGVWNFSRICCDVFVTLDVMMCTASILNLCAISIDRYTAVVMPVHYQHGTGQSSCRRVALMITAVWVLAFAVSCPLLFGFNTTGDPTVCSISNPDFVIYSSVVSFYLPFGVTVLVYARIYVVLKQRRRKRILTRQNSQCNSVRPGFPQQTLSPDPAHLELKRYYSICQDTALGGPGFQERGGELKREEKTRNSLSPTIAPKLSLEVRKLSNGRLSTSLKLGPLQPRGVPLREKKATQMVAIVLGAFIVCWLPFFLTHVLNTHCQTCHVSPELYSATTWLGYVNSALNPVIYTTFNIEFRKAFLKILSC
D2 ag-3 – activates human D2 dopamine receptor in D3 counterscreen. shares compounds with D2 ag-1. 2,300 compounds, 5.9% hits. DiscoveRx PathHunter D2 beta-arrestin, luminescence, 90 min; response scale: percent relative to full dopamine signal. Potency, µM (top dose mostly 76.9 µM), most hits filed as activators; also: nearly all actives have a fitted effect of over 70% in size
A number is an active result; n = inactive; u = inconclusive; x = no result given. An excerpt weighted towards active compounds, which were near 2.4% of everything screened. Unless noted, calls follow the shape of the dose curve; as a rule, active = well fitted activation curve with a large enough effect; inconclusive = small, poorly fitted or top-dose-only effect; inactive = flat fitted curve, though single readings scatter.

SMILES	D2 PAM-1	D2 ag-1	D2 antagonist	D2 ag-2	D2 PAM-2	D3 ag	D2 ag-3
Cc1[nH]nc2c1C1(CCN(Cc3ccccc3)CC1)C(C#N)=C(N)O2	x	x	x	n	n	n	n
COc1ccc(/C=N/Nc2nnc(-c3ccccc3)c(=O)[nH]2)cc1	n	60	n	n	n	n	n
Cc1cccc(NC(=S)NC(C)CCc2ccccc2)c1 (centres undefined)	n	n	n	n	n	x	x
O=C1C(Cl)=C(NCCc2ccccc2)C(=O)c2ccccc21	x	x	x	n	n	x	x
O=C(CSc1ccc(-c2ccccn2)nn1)Nc1cccc(F)c1	n	71	n	n	n	n	n
CC#CCC(CC#CC)c1nc2ccccc2c(=O)n1N	n	n	n	n	n	n	n
COCCn1c(=O)[nH]c2cc(C(=O)NCCN3CCN(c4cccc(Cl)c4)CC3)ccc2c1=O	n	59.3	87.3	n	n	n	u
CCOC(=O)C(NC(C)=O)(OCc1ccccc1)C(F)(F)F (centres undefined)	n	67	n	n	n	n	n
COc1ccc(/[N+]([O-])=C/c2ccco2)cc1	n	n	n	n	n	n	n
Cc1ccc(C)c(N2C(=O)N(Cc3ccccc3C)c3ccccc3S2(=O)=O)c1	n	n	x	x	x	x	x
COc1ccccc1Nc1nc(N)nc(CN2CCCCCC2)n1	n	n	n	n	n	x	x
Cc1cccc(-c2noc(-c3ccccc3OCC(=O)Nc3ccccc3[N+](=O)[O-])n2)c1	n	n	x	x	x	x	x
Cc1ccc2c(c1)N(C(=O)CCC(=O)N1CCN(c3ccccn3)CC1)CC(C)O2 (centres undefined)	n	50	n	n	n	n	n
O=C(NCc1ccc2c(c1)OCO2)C1CCCN1C(=O)Nc1ccccc1 (centres undefined)	n	n	66	n	n	n	n
Cc1ccc(C)c(S(=O)(=O)N2CCN(c3ncccn3)CC2)c1	n	x	x	n	n	x	x
Cc1ccc(Cl)cc1-n1ncc2c(Nc3ccc4c(c3)OCCO4)ncnc21	n	n	x	x	x	x	x
CCOc1ccc(C(=O)N2CCC(c3nc4ccccc4o3)CC2)cc1	n	n	x	x	x	x	x
COc1ccc(NC(=O)c2ccccc2N(Cc2ccccc2)S(C)(=O)=O)cc1	n	n	n	n	n	x	x
Cc1ccc(-c2csc(-c3cc4c([nH]c3=O)CC(c3ccccc3)CC4=O)n2)cc1 (centres undefined)	n	n	x	x	x	x	x
COc1ccc(C2N(Cc3ccccc3)CCN2Cc2ccccc2)cc1[N+](=O)[O-]	n	n	n	n	n	n	n
COc1ccc(OC)c(NC(=O)CCN2CCN(c3ccccc3)CC2)c1	n	86.6	80.4	u	n	u	u
CCOC(=O)c1ccccc1NC(=O)CSc1ccc(-c2sc(-c3ccccc3)nc2C)nn1	n	n	x	x	x	x	x
Cc1cc(NCc2ccc(F)cc2)nc2cc(Cl)ccc12	n	n	n	n	n	n	n
COc1ccc(S(=O)(=O)Nc2ccccc2OC)cc1NC(=O)Cc1cccs1	n	n	n	n	n	x	x
CC(=O)N1CCc2cc(S(=O)(=O)NCCCN3CCN(Cc4ccccc4)CC3)ccc21	n	42	44	n	n	n	n
SMILES	D2 PAM-1	D2 ag-1	D2 antagonist	D2 ag-2	D2 PAM-2	D3 ag	D2 ag-3
COc1cccc(C(=O)NCCN2CCN(c3ccccc3)CC2)c1	x	x	x	x	x	u	n
CCOC(=O)C1CCCN(C2CCN(Cc3nc(-c4ccccc4)no3)CC2)C1 (centres undefined)	n	52	n	n	n	n	n
COC(=O)CCC(=O)OC1(C)C(=O)C=C2C=C(C3CC3)N(Cc3ccc(OC)cc3)C=C2C1=O (centres undefined)	n	n	n	n	n	x	x
CC1(C)Cc2cccc(OCC(O)CN3CCN(c4ccccn4)CC3)c2O1 (centres undefined)	n	72	60	u	n	u	u
CC(=O)Nc1ccc(C(=O)Nc2cc(C(F)(F)F)ccc2-n2cnc3ccccc32)cc1	n	n	n	n	n	n	n
O=C(N/N=C/C(Br)=C/c1ccccc1)c1ccncc1	n	n	n	n	n	x	x
CN(C)S(=O)(=O)c1ccc(N2CCCC2)c(C(=O)NNC(=O)COc2ccccc2Cl)c1	n	n	n	n	n	x	x
O=S(=O)(c1ccc(OCC(O)CN2CCC(Cc3ccccc3)CC2)cc1)N1CCOCC1 (centres undefined)	n	63	n	n	n	n	n
NC[C@H](Cc1ccccc1)NCCCCC1CCCCC1	n	33	n	n	n	n	n
COc1cccc(CNC(=O)CSc2c3c(nc4ccc(Cl)cc24)CCCC3)c1OC	n	n	x	x	x	x	x
Cc1onc(-c2ccccc2)c1C(=O)NNC(=S)NC(=O)/C=C/c1ccccc1	n	31	n	n	n	n	n
C/C(=N\NC(=O)c1nnn(-c2nonc2N)c1-c1ccc2c(c1)OCO2)c1ccccc1	n	n	n	n	n	n	n
CC(NC(=O)c1ccc2c(c1)OCO2)C(c1cccs1)N1CCN(c2ccccc2)CC1 (centres undefined)	n	43	n	n	n	n	n
COc1cccc(CN2CCC(C(=O)N3CCN(c4ccccc4F)CC3)CC2)c1	n	n	n	n	n	n	n
Cc1ccc(C(=O)NCc2ccccc2)cc1NC(=O)c1nsc2ccccc12	n	n	x	x	x	x	x
CCN(CC)CCCNC(=O)CC1Sc2ccccc2NC1=O (centres undefined)	n	n	n	n	n	n	n
COCCCNC(=O)C1CCN(C(=O)c2ccc(-n3ccc4ccccc43)s2)CC1	n	n	x	x	x	x	x
O=C(NCCN1CCN(c2ccccc2)CC1)Nc1ccccc1Cl	n	64	35	n	n	u	n
CC(C)(C)OC(=O)N1CCC(c2c(C(=O)N3CCC(c4ccccc4)C3)cnn2-c2cccc(Cl)c2)CC1 (centres undefined)	n	x	x	x	x	x	x
O=C(Cn1cnc2ccccc2c1=O)N1CCN(Cc2ccc3c(c2)OCO3)CC1	n	50	55	u	n	n	u
OC(CSc1ccc(F)cc1)CN1CCN(c2ccccc2)CC1 (centres undefined)	n	80	76	u	n	n	n
O=C(NC1CCCC1)c1ccccc1OCc1ccccc1	n	n	n	n	n	x	x
